Measured values as given in PubChem BioAssay AID1159580 (chemical genetic matrix, 2015).
The whole screen tested about 5,500 compounds, of which about 2,000 (36%) were called active. About 18% were inconclusive and are not listed. Cut-off read from the data, not from the text of the source: active = normalized growth mostly below about 0.91 (no sharp cut-off); inconclusive = no clear call, values can overlap the other calls; inactive = mostly above about 0.92. The list shows a part of the results.

Test: chemical genetic growth profiling, strain panel (AID 1159580);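 note: tested at 20 µM; growth read once vehicle control cultures reached saturation at 30 °C; 1 = growth at the plate median or of vehicle wells; lower values mean less growth of the strain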
Conditions: growth OD

Measured: normalized growth

COc1c(Br)cc([N+](=O)[O-])c(OC)c1C(N)=O
inactive: S. cerevisiae deletion strains, locus YBR229C, strain ROT2, hits give low values 1.03 | S. cerevisiae deletion strains, locus YCL061C, strain MRC1, hits give low values 1.01 | S. cerevisiae deletion strains, locus YDL101C, strain DUN1, hits give low values 1.03 | S. cerevisiae deletion strains, locus YDL134C, strain PPH21, hits give low values 1.01 | S. cerevisiae deletion strains, locus YDR150W, strain NUM1, hits give low values 0.986 | S. cerevisiae deletion strains, locus YEL061C, strain CIN8, hits give low values 1.02 | S. cerevisiae deletion strains, locus YGR078C, strain PAC10, hits give low values 1.02 | S. cerevisiae deletion strains, locus YHR030C, strain SLT2, hits give low values 1.07 | S. cerevisiae deletion strains, locus YHR087W, strain rtc3, hits give low values 1.01 | S. cerevisiae deletion strains, locus YJL187C, strain SWE1, hits give low values 1 | S. cerevisiae deletion strains, locus YJR043C, strain POL32, hits give low values 1.04 | S. cerevisiae deletion strains, locus YJR075W, strain HOC1, hits give low values 1.01 | S. cerevisiae deletion strains, locus YLR039C, strain RIC1, hits give low values 1.02 | S. cerevisiae deletion strains, locus YLR058C, strain SHM2 (second series), hits give low values 1.01 | S. cerevisiae deletion strains, locus YLR085C, strain ARP6, hits give low values 1.02 | S. cerevisiae deletion strains, locus YLR262C, strain YPT6, hits give low values 1.01 | S. cerevisiae deletion strains, locus YML094W, strain GIM5, hits give low values 1 | S. cerevisiae deletion strains, locus YMR219W, strain ESC1, hits give low values 1.03 | S. cerevisiae deletion strains, locus YMR263W, strain SAP30, hits give low values 0.946 | S. cerevisiae deletion strains, locus YNL153C, strain GIM3, hits give low values 1.02 | S. cerevisiae deletion strains, locus YNL298W, strain CLA4 (second series), hits give low values 1.01 | S. cerevisiae deletion strains, locus YNL322C, strain KRE1, hits give low values 1.02 | S. cerevisiae deletion strains, locus YNR030W, strain Alg12, hits give low values 1.03 | S. cerevisiae deletion strains, locus YPL055C, strain LGE1, hits give low values 0.928 | S. cerevisiae deletion strains, locus YPL241C, strain CIN2, hits give low values 1.02 | S. cerevisiae deletion strains, locus YPR135W, strain CTF4, hits give low values 1.1 | S. cerevisiae strains, strain wild type, hits give low values 1.03
